Experimental data from PubChem BioAssay (EPA / NIEHS).
Values joined by “and” are separate entries in the source; they are usually repeats but may differ in a detail not shown here. Equal entries are not always repeated. Where a structure was tested more than once in an assay, its records may differ in their call. Active and inactive are the calls of the source. The calls were made as follows: active = hit-call score of the fitted dose curve at least 0.9, where 1 is the maximum; inactive = score below 0.9.

Test: BSK_hDFCGF_Proliferation: Cell Proliferation Assessment in the BioMAP Diversity Plus: hDFCGF Assay (AID 2283059);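 also: curves fitted for both rise and fall of signal versus DMSO baseline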
Settings: primary human foreskin fibroblasts
Procedure: BSK_hDFCGF is a cell-based, multiplexed-readout assay that uses foreskin fibroblast, a human skin primary cell, with measurements taken at 24 hours after chemical dosing in a 96-well plate.BSK_hDFCGF_Proliferation is an assay component measured in the BSK_hDFCGF assay. It measures […] related to cell proliferation using Sulforhodamine staining technology.Data from the assay component BSK_hDFCGF_Proliferation was analyzed into 1 assay endpoint. This assay endpoint, BSK_hDFCGF_Proliferation, was analyzed with bidirectional fitting relative to DMSO as the negative control and baseline of activity. Using a type of viability reporter, measures of total protein for gain or loss-of-signal activity can be used to understand the viability at the cellular-level. Furthermore, this assay endpoint can be referred to as a secondary readout, because this assay has produced multiple assay endpoints where this one serves a viability function. To generalize the intended target to other relatable targets, this assay endpoint is annotated to the cell cycle intended target family, where the subfamily is proliferation.
The levels of cell surface (or secreted, indicated by the prefix "s") biomarker endpoints were measured by ELISA. Overt cytotoxicity to cells in confluent adherent cultures (all systems other than the BT system) was assessed by measuring total protein levels using sulforhodamine B (SRB) staining in parallel cultures at the time of biomarker measurements, indicated as SRB endpoints. For proliferation assays for adherent cell types, individual cell types are cultured at sub-confluence and relative cell numbers quantified by SRB staining at time points optimized for each system (48 h: 3C and CASM3C systems; 72 h: BT and HDF3CGF systems; 96 h: SAg system). SRB was performed by staining cells with 0.1% SRB after fixation with 10% TCA and reading wells at 560 nm.Viability and proliferation of PBMC (T cells) was quantified by Alamar Blue reduction for the SAg and BT systems. For PBMC viability (referred to as PBMC Cytotoxicity within the assay endpoint names), cells were plated (75,000/well in a 96-well plate) and then chemical samples added for 1 h before addition of activators, SEB and TSST-1 (20 ng/mL final concentration each). Cells were incubated for 90 h. Then, Alamar Blue (20 uL/well) (Invitrogen, Cat DAL1100) was added for 6 h, and the plates were read with a fluorescence microplate reader at 546/580 nm (excitation/emission). For PBMC proliferation, cells were plated and activated as above but incubated for only 16 h prior to addition of Alamar Blue. Plates were read after 6 h.

Row | SMILES | outcome | AC50
1 | CC(C)(C)c1cc(CCC(=O)NCCCCCCNC(=O)CCc2cc(C(C)(C)C)c(O)c(C(C)(C)C)c2)cc(C(C)(C)C)c1O | inactive | 
2 | O=C(O)CCC(F)(F)C(F)(F)C(F)(F)C(F)(F)C(F)(F)C(F)(F)C(F)(F)F | inactive | 
3 | NC(O)(C(F)(F)F)C(F)(F)F | inactive | 
4 | CCN(CCO)S(=O)(=O)C(F)(F)C(F)(F)C(F)(F)C(F)(F)C(F)(F)C(F)(F)C(F)(F)C(F)(F)F |  | 7.13 µM (active) and 8.13 µM (active)
5 | CN(C(=O)C(F)(F)C(F)(F)C(F)(F)F)[Si](C)(C)C | inactive | 
6 | C[Si](Cl)(Cl)CCC(F)(F)C(F)(F)C(F)(F)C(F)(F)C(F)(F)C(F)(F)F |  | 115 nM (active) and 2.85 µM (active)
7 | Cc1ccc(S(=O)(=O)C(I)I)cc1 |  | 0.208 µM (active)
8 | O=C(O)C(F)(F)C(F)(F)C(F)(F)C(=O)O | inactive | 
9 | O=C(Cl)C(F)(F)C(F)(F)C(F)(F)C(F)(F)C(F)(F)C(F)(F)C(F)(F)F | inactive | 
10 | O=S(=O)(Cl)C(F)(F)C(F)(F)C(F)(F)C(F)(F)C(F)(F)C(F)(F)C(F)(F)C(F)(F)F | inactive | 7.61 µM (active)
11 | OCC(F)(F)C(F)(F)C(F)(F)C(F)(F)C(F)(F)C(F)(F)C(F)(F)C(F)(F)CO |  | 39.8 µM (active) and 47.9 µM (active)
12 | Cc1ccc(O)c(-n2nc3ccccc3n2)c1 | inactive | 
13 | C=CC(=O)OCCC(F)(F)C(F)(F)C(F)(F)C(F)(F)F | inactive | 7.58 µM (active)
14 | O=C1C=CC(=O)N1c1ccc(Cc2ccc(N3C(=O)C=CC3=O)cc2)cc1 |  | 0.162 µM (active)
15 | FC(F)(F)C(F)(F)C(F)(F)C(F)(F)C(F)(F)C(F)(F)C(F)(F)CCI |  | 1.78 µM (active) and 1.25 µM (active)
16 | CCN(CC)c1ccc(C=O)cc1 | inactive | 
17 | NCC(F)(F)C(F)(F)C(F)(F)C(F)(F)C(F)(F)C(F)(F)F | inactive | 
18 | NC(=O)C(F)(F)C(F)(F)C(F)(F)C(F)(F)C(F)(F)C(F)(F)C(F)(F)F | inactive | 
19 | OCC(F)(F)C(F)(F)C(F)(F)C(F)(F)C(F)(F)C(F)(F)CO | inactive | 

Row | SMILES | outcome | AC50
20 | CCN(CC)c1ccc2c(c1)Oc1cc(N(CC)CC)ccc1C21OC(=O)c2ccccc21 |  | 10.5 µM (active)
21 | NCC(F)(F)C(F)(F)C(F)(F)C(F)(F)C(F)(F)C(F)(F)C(F)(F)C(F)(F)F | inactive | 
22 | CNS(=O)(=O)C(F)(F)C(F)(F)C(F)(F)C(F)(F)C(F)(F)C(F)(F)C(F)(F)C(F)(F)F | inactive | 
23 | Nc1cc([N+](=O)[O-])cc(Cl)c1O | inactive | 
24 | O=C(F)C1(F)C(F)(F)C(F)(F)C(F)(F)C(F)(F)C1(F)F | inactive | 
25 | FC(F)(F)C(F)(F)C(F)(F)CC1CO1 (stereo not given) | inactive | 
26 | Cc1cc(O)c(C(C)(C)C)cc1C(C)(C)C |  | 1.78 µM (active)
27 | OCC(F)(F)C(F)(F)C(F)(F)CO | inactive | 
28 | NC(=O)C(F)(F)C(F)(F)C(F)(F)C(F)(F)C(N)=O | inactive | 
29 | C=C(C)C(=O)OCC(F)(F)C(F)(F)C(F)(F)C(F)F | inactive | 
30 | CCOC(=O)CC(=O)C(F)(F)C(F)(F)F | inactive | 
31 | O=C(c1ccccc1)c1ccc(O)cc1O | inactive | 
32 | OCC(O)CC(F)(F)C(F)(F)C(F)(F)C(F)(F)C(F)(F)C(F)(F)C(F)(F)C(F)(F)F (stereo not given) | inactive | 
33 | CCOC(C=C(C)CCC=C(C)C)OCC |  | 32.2 µM (active)
34 | CO[Si](C)(CCC(F)(F)C(F)(F)C(F)(F)C(F)(F)C(F)(F)C(F)(F)F)OC | inactive | 
35 | C=CC(=O)OCC(F)(F)C(F)(F)C(F)(F)C(F)(F)C(F)(F)C(F)(F)C(F)(F)C(F)F |  | 18.4 µM (active) and 11.6 µM (active)
36 | O=C1c2c(O)ccc(Nc3ccc(CCO)cc3)c2C(=O)c2c([N+](=O)[O-])ccc(O)c21 |  | 10.4 µM (active)
37 | O=S(=O)(OCC(F)(F)F)C(F)(F)C(F)(F)C(F)(F)C(F)(F)F | inactive | 
38 | OCC(O)CC(F)(F)C(F)(F)C(F)(F)C(F)(F)F (stereo not given) | inactive | 
